According to PubChem BioAssay (NCI):
Several values for one entry are separate records, joined by “and”; a condition that tells them apart may be missing. Identical values can stand only once. About 83,000 compounds went through this panel and 20% of them were active in at least one assay; those are over-represented in the sample as a whole.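 Negative percent growth values reflect cell death: -40 means 40% of the cells present at the start died, and -100 means all died.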 Activity calls are given as the source filed them. How the source made its calls: active means growth percent below 10; inactive means the rest.

Tests used:
Test in all cases: NCI-60 one-dose screen, 48 h (100 = growth as untreated, 0 = no growth, -100 = all killed)
NCI-H226 lung = test system: NCI-H226 lung
NCI-H322M lung = test system: NCI-H322M lung
HOP-62 NSCLC = test system: HOP-62 NSCLC
NCI-H460 lung = test system: NCI-H460 lung
HOP-92 NSCLC = test system: HOP-92 NSCLC
NCI-H522 lung = test system: NCI-H522 lung
A549/ATCC NSCLC = test system: A549/ATCC NSCLC
786-0 renal = test system: 786-0 renal
COLO 205 colon = test system: COLO 205 colon
DU-145 prostate = test system: DU-145 prostate
K-562 leukemia = test system: K-562 leukemia
MALME-3M melanoma = test system: MALME-3M melanoma
MDA-MB-231 breast = test system: MDA-MB-231 breast
RXF 393 renal = test system: RXF 393 renal
SF-268 CNS = test system: SF-268 CNS
SF-295 CNS = test system: SF-295 CNS
SF-539 CNS = test system: SF-539 CNS
UACC-257 melanoma = test system: UACC-257 melanoma
M14 melanoma = settings: 10 µM

Measured: growth

COc1cccc2c1C(=O)c1c(O)c3c(c(O)c1C2=O)C[C@@](O)(C(=O)CO)C[C@@H]3OC1CC(N)C(O)C(C)O1 (stereo partly drawn)
active: NCI-H226 lung; 10 µM -18.3% | HOP-62 NSCLC; 10 µM 6.93% | NCI-H460 lung; 1 µM -31.1% | NCI-H460 lung; 2.5 µM 9.19% | NCI-H460 lung; 10 µM 0.571% | HOP-92 NSCLC; 10 µM -22.8% | NCI-H522 lung; 1 µM -10.4% | NCI-H522 lung; 10 µM -38% | A549/ATCC NSCLC; 10 µM -30.5% | 786-0 renal; 1 µM -14.3% | 786-0 renal; 10 µM 4.5% | COLO 205 colon; 10 µM -47.4% | DU-145 prostate; 2.5 µM -33.2% | K-562 leukemia; 10 µM 2.13% | MALME-3M melanoma; 1 µM -17.2% | MALME-3M melanoma; 10 µM -80.1% | MDA-MB-231 breast; 10 µM 3.79% | RXF 393 renal; 10 µM -28.5% | SF-268 CNS; 10 µM -4.32% | SF-295 CNS; 1 µM 2.06% | SF-295 CNS; 2.5 µM -1.94% | SF-295 CNS; 10 µM -27.6% | SF-539 CNS; 10 µM -50.3% | UACC-257 melanoma; 10 µM 3.46%
inactive: NCI-H226 lung; 0.0025 µM 84% | NCI-H226 lung; 2.5 µM 23.1% | NCI-H322M lung; 0.0025 µM 86.8% | NCI-H322M lung; 1 µM 63.4% | NCI-H322M lung; 2.5 µM 101% | NCI-H322M lung; 10 µM 13.9% | HOP-62 NSCLC; 0.0025 µM 88.3% | HOP-62 NSCLC; 2.5 µM 31.5% | NCI-H460 lung; 0.0025 µM 73.4% | HOP-92 NSCLC; 0.0025 µM 85.2% | HOP-92 NSCLC; 2.5 µM 51% | NCI-H522 lung; 0.0025 µM 78.3% | A549/ATCC NSCLC; 0.0025 µM 73% | A549/ATCC NSCLC; 1 µM 33.7% | A549/ATCC NSCLC; 2.5 µM 36.5% | 786-0 renal; 0.0025 µM 84.4% | 786-0 renal; 2.5 µM 26.8% | COLO 205 colon; 0.0025 µM 85.8% | COLO 205 colon; 1 µM 53.8% | COLO 205 colon; 2.5 µM 56.7% | DU-145 prostate; 10 µM 13.2% | K-562 leukemia; 0.0025 µM 107% | K-562 leukemia; 1 µM 32.8% | K-562 leukemia; 2.5 µM 28.1% | MALME-3M melanoma; 0.0025 µM 79.3% | MALME-3M melanoma; 2.5 µM 30% | MDA-MB-231 breast; 0.0025 µM 124% | MDA-MB-231 breast; 1 µM 71% | MDA-MB-231 breast; 2.5 µM 82.1% | RXF 393 renal; 0.0025 µM 107% | SF-268 CNS; 0.0025 µM 97% | SF-268 CNS; 1 µM 41% | SF-268 CNS; 2.5 µM 16.7% | SF-295 CNS; 0.0025 µM 95.8% | SF-539 CNS; 0.0025 µM 97.1% | SF-539 CNS; 1 µM 36.5% | SF-539 CNS; 2.5 µM 32.3% | UACC-257 melanoma; 0.0025 µM 90% | UACC-257 melanoma; 1 µM 28.3% | UACC-257 melanoma; 2.5 µM 42.8%

CCO/C=C1\SC(=S)N(c2cccc(O)c2)C1=O
inactive: NCI-H226 lung; 10 µM 96.1% | NCI-H322M lung; 10 µM 95.8% | HOP-62 NSCLC; 10 µM 97.4% | NCI-H460 lung; 10 µM 106% | 786-0 renal; 10 µM 101% | COLO 205 colon; 10 µM 109% | DU-145 prostate; 10 µM unless noted 109% | K-562 leukemia; 10 µM 89.9% | MALME-3M melanoma; 10 µM 88.2% | MDA-MB-231 breast; 10 µM 102% | RXF 393 renal; 10 µM unless noted 102% | SF-268 CNS; 10 µM 103% | SF-295 CNS; 10 µM 99.5% | SF-539 CNS; 10 µM 102%

NNc1ccc2ccccc2c1
inactive: NCI-H226 lung; 10 µM 87.3% and 85.8% | NCI-H322M lung; 10 µM 83% and 97.3% | HOP-62 NSCLC; 10 µM 81.1% and 97.4% | NCI-H460 lung; 10 µM 105% | HOP-92 NSCLC; 10 µM 97% and 95.6% | NCI-H522 lung; 10 µM unless noted 79.5% and 98.6% | A549/ATCC NSCLC; 10 µM 102% and 106% | 786-0 renal; 10 µM 99.8% and 98.3% | COLO 205 colon; 10 µM 94% and 109% | DU-145 prostate; 10 µM unless noted 98.5% and 111% | K-562 leukemia; 10 µM 86% and 115% | MALME-3M melanoma; 10 µM 90.1% and 96.8% | MDA-MB-231 breast; 10 µM 68.7% and 90.1% | RXF 393 renal; 10 µM unless noted 122% and 98.9% | SF-268 CNS; 10 µM 75.8% and 96.8% | SF-295 CNS; 10 µM 95.8% and 102% | SF-539 CNS; 10 µM 86% and 100% | UACC-257 melanoma; 10 µM 107% and 105%

O=C1C=CC(=CC=C2C=CN(CCCCCCCCCCCO)C=C2)C=C1
active: COLO 205 colon; 10 µM -42.6% | UACC-257 melanoma; 10 µM 4%
inactive: NCI-H226 lung; 10 µM 59.6% | NCI-H322M lung; 10 µM 92.4% | HOP-62 NSCLC; 10 µM 44.5% | NCI-H460 lung; 10 µM 17.5% | HOP-92 NSCLC; 10 µM 24% | NCI-H522 lung; 10 µM unless noted 18.2% | A549/ATCC NSCLC; 10 µM 46.3% | 786-0 renal; 10 µM 67.2% | DU-145 prostate; 10 µM unless noted 44.3% | K-562 leukemia; 10 µM 24.7% | MALME-3M melanoma; 10 µM 41.6% | RXF 393 renal; 10 µM unless noted 69.2% | SF-295 CNS; 10 µM 45.3% | SF-539 CNS; 10 µM 41.4% | M14 melanoma 45.4%
